Data from PubChem BioAssay.
Where “and” joins values, the source holds several entries; their conditions need not be identical. Identical values can stand only once. Where a structure was tested more than once in an assay, its records may differ in their call. Calls of active or inactive are those of the source. Unless noted, no stated cut-off is given here; in the data, active means parasite load remaining mostly below about 12% (no sharp cut-off); inactive means mostly above about 10%.

Key:
[1] = P. berghei load reduction in hepatocytes – cell-based, HepG2, luciferase luminescence, HepG2 viability, primary screen (AID 624349);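 further: 100% = mean of DMSO negative control wells on the same plate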; settings: P. berghei liver stage in HepG2, luciferase luminescence, concentration not given here; parasite load remaining: stronger effect = lower value; viability: measured here: HepG2 viability without parasites
[2] = viability loss with induced miR-34 in A549 – imaging, A549 dox-inducible miR-34, nuclei and caspase counts, primary screen (AID 1347080;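 active means compounds whose cell count with miR-34 switched on is under 0.7 times the count with it off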); settings: A549 miR-34 inducible, Hoechst nuclei count, 48 h
[3] = MELAS cybrid and Rieske KO viability enhancers – cell-based, MELAS cybrids, Rieske KO mouse fibroblasts, CellTiter-Glo, primary screen (AID 1508586;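 active means mean z-score across replicates of 1.96 or higher in either the MELAS or the Rieske mutant cell line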;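 further: z relative to plate mean and SD of compound and empty wells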); settings: low glucose
[4] = galactose survival enhancers in mitochondrial complex I cybrids – cell-based, galactose medium, ATP luminescence, primary screen (AID 1645843;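 active means z-score of at least 1.8 in each of two replicates, scored against plate mean and spread of sample wells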;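 further: positive z means more ATP and so rescue of galactose-driven cybrid death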); settings: complex I mutant cybrid cells, 72 h, stronger effect = higher value
[5] = stronger effect = lower value, cell number ratio, induced over uninduced
[6] = measured here: relative caspase fold change +Dox/-Dox
[7] = measured here: total cells with miR-34 induction, stronger effect = lower value
[8] = measured here: total cells without miR-34 induction
[9] = MELAS cybrid survival, CellTiter-Glo 48 h, stronger effect = higher value
[10] = Rieske KO mouse fibroblast survival, CellTiter-Glo 72 h

Row | Compound | parasite load remaining [1] | viability [1] | fold change [2, 5] | fold change [2, 6] | cell count [2, 7] | cell count [2, 8] | z-score [3, 9] | z-score [3, 10] | z-score [4]
1 | CNC1(C)[C@H]2CC[C@H](C2)C1(C)C (stereo partly specified) | 95.3% (inactive) | 108% | 0.905 (inactive) | 1.29 | 9940 | 11000 | 0.54 (inactive) | -0.569 | 0.66 (inactive)
2 | CS(=O)(=O)c1ccc([C@@H](O)[C@@H](COC(=O)CN)NC(=O)C(Cl)Cl)cc1 | 19.3% (inactive) | 69.5% | 0.967 (inactive) | 1.61 | 9390 | 9720 | -0.278 (inactive) | 1.38 | -1.12 (inactive)
3 | Cc1c(N)nc([C@H](CC(N)=O)NC[C@H](N)C(N)=O)nc1C(=O)N[C@@H](C(=O)N[C@H](C)[C@@H](O)[C@H](C)C(=O)N[C@@H](C(=O)NCCc1nc(-c2ncc(C(=O)NCCC[S+](C)C)s2)cs1)[C@@H](C)O)[C@@H](O[C@@H]1O[C@@H](CO)[C@@H](O)[C@H](O)[C@@H]1O[C@@H]1O[C@H](CO)[C@@H](O)[C@@H](OC(N)=O)[C@@H]1O)c1cnc[nH]1 | 89.5% (inactive) | 111% | 0.865 (inactive) | 1.1 | 4410 | 5100 | -1.31 (inactive) | -1.18 | -1.23 (inactive)
4 | CC[C@@H]1OC(=O)C[C@H](O)[C@@H](C)[C@@H](O[C@@H]2O[C@H](C)[C@@H](O[C@H]3C[C@@](C)(O)[C@@H](O)[C@H](C)O3)[C@H](N(C)C)[C@H]2O)[C@@H](C=O)C[C@@H](C)C(=O)/C=C/C(C)=C\[C@@H]1CO[C@H]1O[C@@H](C)[C@H](O)[C@H](OC)[C@@H]1OC | 27.3% (inactive) | 67% | 0.839 (inactive) | 1.48 | 9360 | 11200 | 0.258 (inactive) | -0.691 | 0.54 (inactive)
5 | COC(=O)c1ccc(=O)c2nc3/c(=C/O)c(O)cc(=O)c3[nH]c12 | 91.5% (inactive) | 96.5% | 0.984 (inactive) | 1.28 | 3340 | 3400 | 0.379 (inactive) | -0.491 | -0.55 (inactive)
6 | CCCCn1c(=O)c2c(ncn2CC(C)=O)n(CCCC)c1=O | 49% (inactive) | 100% | 0.978 (inactive) | 1.23 | 10200 | 10400 | 0.541 (inactive) | 0.0406 | 0.875 (inactive)
7 | CC1/C=C/C=C/CC/C=C/C=C/C=C/C=C/C(O[C@@H]2O[C@H](C)[C@@H](O)[C@H](N)[C@@H]2O)CC(O)C(C(=O)O)C(O)CC(=O)CC(O)C(O)CCC(O)CC(O)CC(O)CC(=O)OC(C)C(C)C1O (stereo partly specified) | 90.8% (inactive) and 24.4% (inactive) | 111% and 90.5% | 0.86 (inactive) and 0.844 (inactive) | 1.56 and 1.28 | 9420 and 8760 | 11000 and 10400 | 2.26 (active) and 0.353 (inactive) | 0.0499 and 0.288 | 0.5 (inactive)
8 | CO[C@@H]1[C@@H](OC(N)=O)[C@H](O)[C@H](Oc2ccc3c(O)c(NC(=O)c4ccc(O)c(CC=C(C)C)c4)c(=O)oc3c2C)OC1(C)C | 81.2% (inactive) | 108% | 0.831 (inactive) | 1.55 | 9200 | 11100 | 0.157 (inactive) | 0.871 | 1.12 (inactive)
9 | O[C@H]1[C@H](O)[C@@H](O)[C@@H]2O[C@@H]2[C@@H]1O | 29.7% (inactive) | 72% | 0.828 (inactive) | 1.47 | 9740 | 11800 | 0.534 (inactive) | 0.1 | 0.2 (inactive)
